Only some compounds are listed: those with a hit (about 7.4% of all), similar ones and a draw of the others.
FLuc modulator: inhibits or activates purified firefly luciferase, miR-21 counter-screen. hit rate 6.9% among 360,000. P08659. purified FLuc, Km substrates, luminescence inhibition. Potency, µM (titrated, usually from 57.5 µM), most hits filed as inhibitors. AID 588342; further: nearly all actives have a fitted effect of over 55% in size
Target sequence (P08659 whole entry, looked up): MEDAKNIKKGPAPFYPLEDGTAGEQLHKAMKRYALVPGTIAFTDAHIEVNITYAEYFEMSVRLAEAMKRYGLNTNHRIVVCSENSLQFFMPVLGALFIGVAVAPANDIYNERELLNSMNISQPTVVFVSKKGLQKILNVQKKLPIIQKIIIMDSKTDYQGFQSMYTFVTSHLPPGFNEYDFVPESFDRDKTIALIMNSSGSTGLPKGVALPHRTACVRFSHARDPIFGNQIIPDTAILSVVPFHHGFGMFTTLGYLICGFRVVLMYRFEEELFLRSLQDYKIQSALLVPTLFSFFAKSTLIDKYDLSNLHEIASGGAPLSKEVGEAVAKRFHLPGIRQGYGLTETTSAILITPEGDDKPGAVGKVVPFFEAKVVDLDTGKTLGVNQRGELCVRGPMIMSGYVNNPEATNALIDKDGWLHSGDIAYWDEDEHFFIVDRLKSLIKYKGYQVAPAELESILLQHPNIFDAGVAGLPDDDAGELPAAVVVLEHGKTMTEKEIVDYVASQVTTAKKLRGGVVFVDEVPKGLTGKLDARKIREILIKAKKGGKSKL
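Purified P. pyralis luciferase, 10 nM final, with Km-level 10 uM D-luciferin and 10 uM ATP in 50 mM Tris acetate pH 7.5, 10 mM Mg acetate, 0.01% Tween-20, 0.05% BSA; 6-point qHTS titration about 60 µM downward; luminescence read.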
p53 reactivation: restores transcriptional activity of mutant p53; Potency, µM (doses to about 92.2 µM), hits mostly activators; AID 504706; hit rate 0.063% among 320,000; H1299 p53-A138V BP100-luciferase reporter, luminescence, 24 h; further: nearly all actives have a fitted effect of over 45% in size
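H1299 (p53-null), stable ts p53-A138V + BP100-Luc; 1000 cells/well, Opti-MEM/10% FBS; cpd 4 pt, 1:5; 24 h, 37 deg C, 5% CO2; detection reagent 10 min RT; luminescence.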
SMN2 splice up: enhancers of SMN2 splice variant expression; HEK293 SMN2-luciferase splicing reporter, luminescence, 30-36 h; Potency, µM (series often up to 46.1 µM), usual class: activators; hit rate 2.8% among 210,000; AID 1458; further: nearly all actives have a fitted effect of over 55% in size
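HEK293 cells carry an SMN2 minigene-luciferase reporter in which exon 7 inclusion puts luciferase in frame. Cells were seeded at 2000 cells/well, attached for 10-12 hours, then exposed to compounds for 30-36 hours at 37C before ONE-Glo luminescence.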
Rab9 prom act: activators of Rab9 promoter. Potency, µM (highest dose often 9.22 µM), most hits filed as activators. Huh7 Rab9 promoter-luciferase reporter, luminescence, 24 h. hit rate 2.8% among 320,000; further: nearly all actives have a fitted effect of over 60% in size
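Luciferase signal after 10 min detection reagent at ambient indicates Rab9 promoter upregulation; stably transfected Huh7 cells were treated 24 h with compound in DMSO at 37 °C, 5% CO2.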
NPC1 prom act: activates the NPC1 promoter | hit rate 2.4% among 320,000 | Huh7 NPC1 promoter luciferase reporter, 24 h | Potency, µM (titrated, usually from 9.22 µM), hits mostly activators | AID 485313; further: nearly all actives have a fitted effect of over 60% in size
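Readout is luciferase luminescence, reflecting NPC1 promoter activation in stably transfected Huh7 cells after 24 h compound exposure at 37 °C in reduced-serum medium with 10% FBS.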
ELG1 genotox: inducers of genotoxicity in HEK293T ELG1-luciferase cells. HEK293T ELG1-luciferase reporter, luminescence, 16 h. Potency, µM (series often up to 46 µM), most hits filed as activators. hit rate 1.3% among 330,000; further: nearly all actives have a fitted effect of over 60% in size
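Luminescence read-out: rising ELG1-luciferase signal, reflecting elevated ELG1 protein under genetic stress, flags genotoxic compounds. Cells were treated for 16 hr at 37 °C before ONE-Glo detection.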
A number is an active result; - = inactive; ? = inconclusive; . = no result shown; [ ] = another dose, or the depositor's remark. The call rests on the fitted dose curve; in most records, active means well fitted curve in the direction sought with a large enough effect; inconclusive means small, poorly fitted or top-dose-only effect, or another doubt; inactive means no such curve, though single readings can be large; an effect the other way counts as inactive or inconclusive.

SMILES	FLuc modulator	p53 reactivation	SMN2 splice up	Rab9 prom act	NPC1 prom act	ELG1 genotox
Cc1ccc(C(=O)NNC(=O)c2ccc(S(=O)(=O)N3CCCCC3)cc2)cc1	.	-	.	.	.	-
Oc1ccccc1-c1cc(-c2ccc(F)cc2)n[nH]1	3.4µM	?	.	-	?	5.8µM
COc1ccc(NC(=O)NC2CCCCCCC2)c(OC)c1	?	-	.	-	-	-
COc1cc(/C=N/NC(=O)c2cccs2)ccc1OCc1ccccc1	?	-	-	-	-	-
COc1ccc(C2=C/C(=C\c3ccc(OC(C)=O)cc3)C(=O)O2)cc1	-	-	-	-	-	-
O=C(N/N=C\c1cccc([N+](=O)[O-])c1O)C1COc2ccccc2O1 (centres undefined)	19µM	?	-	-	-	-
O=C(Nc1ccccc1C(=O)O)c1ccc(NC(=O)C2CCCCC2)cc1	9.53µM	-	.	-	-	-
Cc1ccc(C(=O)NC2=NCCS2)cc1	11µM	-	.	3.5µM	2.8µM	?
Cc1[nH]n(C(N)=S)c(=O)c1N=Nc1ccc(S(=O)(=O)N2CCCCCC2)cc1	5.36µM	-	-	-	-	-
O=C(O)CCC(=O)Nc1ccc(N=Nc2ccccc2)cc1	11µM	-	-	-	-	-
CCOc1ccc(-n2nc3ccc(N)cc3n2)cc1	0.757µM	-	.	-	?	?
CC1(C)CC(=O)C(N=Nc2cccnc2)=C(O)C1	-	-	.	-	-	-
CCN(CC)S(=O)(=O)c1ccc(N=NC2=C(O)CC(C)(C)CC2=O)cc1	-	-	-	-	-	-
O=C(O)c1ccc(-c2ccc(/C=N/Nc3ccc([N+](=O)[O-])cc3)o2)cc1	17µM	-	.	-	-	-
CCCn1c(C)nc2c(NC(C)CN(C)C)nc(C)nc21 (centres undefined)	.	.	-	.	.	.
O=C(Nc1ccccc1)c1ccc(-c2ccccc2)s1	1.7µM	-	-	?	?	5.2µM
Cc1csc(Nc2cccc3ccccc23)n1	?	-	-	-	-	-
COc1ccc(-c2oc(=O)c3cc(OC)c(OC)cc3c2C#C[C@]2(O)CC[C@H]3[C@@H]4CCc5cc(OC)ccc5[C@H]4CC[C@@]32C)cc1	.	-	.	.	.	-
CC(=O)NCCNC(=O)c1ccc(-n2c(C)ccc2C)cc1	-	?	.	?	-	23µM
COc1cccc(/C=C/C(=O)OCC(=O)Nc2cccc(S(=O)(=O)N(C)C)c2)c1	11µM	-	-	-	-	-
COc1ccccc1N1CCN(C(=O)Nc2cccc(Cl)c2)CC1	?	-	-	-	-	-
CCOc1ccc(NC(=O)c2cc(=O)c3ccc(C)c(C)c3o2)cc1	-	.	-	.	.	.
CCOc1cc(CNc2ccc(O)cc2)cc(Cl)c1OCc1ccccc1	-	.	-	.	.	.
Cc1ccccc1CCNC(=O)c1cc2ccccn2n1	10.7µM	.	.	.	.	.
Cc1ccc(Cl)cc1N1CCN(C(=O)c2cn(C)c3ccc(S(=O)(=O)N4CCCC4)cc3c2=O)CC1	-	.	-	.	.	.
SMILES	FLuc modulator	p53 reactivation	SMN2 splice up	Rab9 prom act	NPC1 prom act	ELG1 genotox
COc1cccc(NC(=O)Nc2cccnc2)c1	17µM	-	.	-	-	-
O=C(Nc1nnc(-c2cccs2)s1)C1CC1	-	-	?	5µM	-	?
CCCC(NC(C)C(=O)N1C(C(=O)O)CC2CCCCC21)C(=O)OCC (centres undefined)	.	.	-	.	.	.
Cc1ccc(Nc2nc(N)nc(CCl)n2)c(C)c1	10.7µM	-	.	-	-	-
O=C(Nc1ccccn1)c1ccc(C(=O)c2ccccc2)cc1	4.26µM	-	.	2.51µM	3.55µM	4.61µM
COc1ccc(C(=O)Nc2nc(-c3ccccc3)c(C(C)=O)s2)c(OC)c1	0.85µM	-	-	?	-	?
CCCCN(C)CCNC(=O)c1cc2cc3ccc(OC)cc3nc2o1	-	-	.	-	-	-
c1ccc(CNc2nc(-c3cccnc3)cs2)cc1	?	-	-	-	-	-
O=C(N/N=C/c1ccc2c(c1)OCO2)c1ccc(Br)o1	4.8µM	3.2µM	13µM	2.8µM	4.5µM	10µM
Cn1sc(NC(=O)c2cccc(Cl)c2)nc1=O	19µM	?	-	-	?	-
Cc1cc(C(=O)COC(=O)c2ccc[nH]c2=O)c(C)n1-c1ccccc1F	1.5µM	-	.	0.4µM	0.32µM	?
COc1ccccc1NC1=C(C)C(=O)CC1	-	-	18µM	-	-	21µM
CCc1nn(CC(=O)NCCCN2CCOCC2)c(=O)c2cc3cc(F)ccc3n12	-	-	.	-	-	-
CN(c1ccccc1)c1ccc(/C=N/N2CCOCC2)cc1	1.7µM	?	7.9µM	1.3µM	1.8µM	18µM
COc1ccc(/C=C2\SC(=S)N(CC(=O)OCC(=O)Nc3ccc(C)cc3Cl)C2=O)cc1	12µM	-	.	-	-	-
COCCCNC(=O)C1CCN(Cc2cc3ccccc3n2Cc2cccc(C)c2)CC1	-	.	.	.	.	.
CCCC(=O)OCC(=O)Nc1ccc(N=Nc2ccccc2)cc1	9.5µM	?	16µM	3.5µM	2.2µM	21µM
COc1cccc2sc3cc(NCCCN4CCOCC4)ccc3c(=O)c12	.	-	.	.	.	-
CCCCN1C(=O)/C(=C2\SC(N3CCOCC3)=NC2=O)c2ccccc21	?	.	.	2µM	2µM	-
COC(=O)C1(C(=O)OC)C/C=C\C/C=C\c2ccccc2C1C[N+](=O)[O-] (centres undefined)	.	.	-	.	.	.
COC(=O)[C@@H]1CCCN1C(=O)CCc1nnc(CCC2CCCCC2)o1	19µM	-	?	?	-	?
Clc1ccc(-n2ncc3c(NCc4ccco4)ncnc32)cc1	6.01µM	-	-	2.51µM	?	-
N/C(=N\OC(=O)Cc1ccc(Cl)cc1)c1ccncc1	-	-	-	-	-	-
NC(=O)C1CCN(c2nc(-c3ccc(N4CCCCC4)nc3)cs2)CC1	4.8µM	.	.	.	.	.
Nc1ccc(Nc2nc3ccccc3[nH]2)cc1	-	-	.	-	-	-
SMILES	FLuc modulator	p53 reactivation	SMN2 splice up	Rab9 prom act	NPC1 prom act	ELG1 genotox
c1ccc(-n2ncc3c(NCc4cccs4)ncnc32)cc1	12µM	?	11.2µM	2µM	3.55µM	10.3µM
Cc1ccc(NC(=O)C(=O)NCc2ccc(Cl)cc2)cc1	-	.	-	.	.	.
CCOc1ccc(Br)cc1C1C(C(=O)OC)=C(C)NC2=C1C(=O)c1ccccc12 (centres undefined)	-	.	-	.	.	.
Cc1nnc(NC(=O)c2ccccc2NC(=O)c2ccccc2)s1	8.5µM	-	.	-	-	-
Cc1c(C(=O)OC(C)C)sc(NC(=O)C2c3ccccc3Oc3ccccc32)c1C(=O)OC(C)C	-	.	-	.	.	.
COc1cc(C(=O)Nc2cccc(C(C)=O)c2)cc(OC)c1OC	-	-	.	-	-	-
C/C=C\C(=O)N(CC)c1ccccc1C	.	.	-	.	.	.
Cc1nc2ccc(C(=O)N/N=C/c3ccccc3O)cc2[nH]1	12µM	?	.	?	?	?
CCC(=O)Nc1sc2c(c1C#N)CCCCC2	-[2.3 µM]	-	?	?	-	-
